Screens deposited in PubChem by National Center for Advancing Translational Sciences (NCATS).
KDM5B inh – Primary screen for KDM5B Histone Demethylases FDH-coupled qHTS. Lysine-specific demethylase 5B (Homo sapiens), Q9UGL1. KDM5B demethylase, FDH-coupled NADH fluorescence (FDH is formaldehyde dehydrogenase). Potency, µM (doses to about 57.7 µM), hits mostly inhibitors. 2.6% of 220,000 active. AID 1347165, 2019; active means well fitted inhibition curve with a large enough effect; inconclusive means small, poorly fitted or top-dose-only effect; inactive means no such curve, though single readings can be large or run the other way; further: potency means the concentration at half of the fitted maximal effect; 0% is about no effect; nearly all actives have a fitted effect of over 70% in size
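Coupled FDH/NAD⁺ fluorescence readout. KDM5BΔAP 200 nM final; compound titration, 10 min RT preincubation; substrate mix 12.5 µM H3K4me3, 25 µM 2-OG, 50 µM Fe(II), 100 µM ascorbate, 0.25 mM NAD⁺, 0.25 U/mL FDH; ΔRFU over 30 min.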
IP6K1 inh – Primary qHTS assay for small molecule inhibitors of Inositol hexaphosphate kinase 1 (IP6K1); Inositol hexakisphosphate kinase 1 (Homo sapiens), Q92551; IP6K1 kinase, ADP-Glo luminescence, 2 h; stronger effect = lower value; activity change, % (series mostly up to about 58 µM); 0.81% of 140,000 active; AID 1645851, 2021; in the data active means activity change below about -25%; further: on the % scale 0 is the no-effect control and ±100 the full control effect
Target sequence (Q92551 whole entry, looked up): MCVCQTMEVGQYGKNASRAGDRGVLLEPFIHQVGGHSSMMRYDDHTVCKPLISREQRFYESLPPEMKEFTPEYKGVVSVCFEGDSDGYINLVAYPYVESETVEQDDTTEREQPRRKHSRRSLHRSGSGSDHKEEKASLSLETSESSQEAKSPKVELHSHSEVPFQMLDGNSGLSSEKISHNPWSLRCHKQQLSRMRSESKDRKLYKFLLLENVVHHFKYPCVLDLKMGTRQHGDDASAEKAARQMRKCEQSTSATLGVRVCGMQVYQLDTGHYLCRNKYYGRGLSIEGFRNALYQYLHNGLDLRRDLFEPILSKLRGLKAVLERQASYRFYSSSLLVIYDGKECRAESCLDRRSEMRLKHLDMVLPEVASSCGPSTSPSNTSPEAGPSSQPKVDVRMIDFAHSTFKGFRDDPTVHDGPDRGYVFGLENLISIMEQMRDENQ
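ADP-Glo luminescence measures ADP made by human IP6K1 during a 2 h RT reaction with ATP/IP6 (mix at 1.3 mM/130 uM); top library doses 57.5 and 19.1 uM final.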
Numbers without * were called inactive; i = inactive; ? = inconclusive; nt = no result shown. Hits are enriched below; roughly 2.8% of the tested compounds scored in any of these assays.

SMILES | KDM5B inh | IP6K1 inh
CC(C)=CCC/C(C)=C/CO[C@@H]1O[C@H](CO)[C@@H](OC(=O)/C=C/c2ccc(O)cc2)[C@H](O[C@@H]2O[C@@H](C)[C@H](O)[C@@H](O)[C@H]2O)[C@H]1O | nt | 18.0
Cc1cccc(C)c1Nc1c(-c2ccccc2Cl)nc2cnccn12 | ? | -7.1
CN1CCCC2(CCN(c3ccc(C#N)cn3)C2)C1=O (stereo not drawn) | i | 8.5
COCCOc1cc(C)c2c(c1C)C[C@H]([C@H](C)C(=O)Nc1ccccn1)CC2 | ? | 4.0
Cc1c(CN2CCCC(C(=O)Nc3cccc(-c4cc5ccccc5[nH]4)c3)C2)cnn1C (stereo not drawn) | 28.2µM* | -7.3
Cn1cc2c3c(cccc31)CN(C(=O)C1CCC1)CC2 | 31.6µM* | 3.3
c1ccc(CCCNc2nccc(-c3ccccn3)n2)nc1 | 28.2µM* | 20.4
CCN(CC)C(=O)[C@@H]1CCC[C@@H](NC(=O)c2ccc(C#N)cc2)CN(C)C(=O)C1 | i | 7.1
O=C(Nc1ccc(F)cc1F)C1(CCO)CCN(c2ncccn2)C1 (stereo not drawn) | 25.1µM* | 11.7
CCN1CCN(CCCN2CC3(CCN(c4ncccc4F)CC3)OC2=O)CC1 | 17.8µM* | 2.9
CCCCN1CCN(C(=O)c2ccc3c(c2)N(S(C)(=O)=O)CC3)CC1 | i | -5.1
CCCC1CCCN(C(=O)Cc2nn(C)c(=O)c3ccccc23)CC1 (stereo not drawn) | i | nt
CC(C)CNc1nccc(C2(c3ccccc3Cl)CCNCC2)n1 | 22.4µM* | 9.4
COc1ccc(CNC(=O)c2cc3n(n2)CC(c2ccc4c(c2)OCO4)OC3)cc1OC (stereo not drawn) | 25.1µM* | -6.8
O=C(CNC(=O)c1ccc(-c2cnc3ccccc3c2)cc1)NCc1ccc(C(F)(F)F)cc1 | nt | -0.1
O=C(c1cc(-c2ccccc2)n[nH]1)N1CCc2c(nc(-c3ccc(F)cc3)[nH]c2=O)C1 | i | 6.3
Cc1nc2cnccn2c1C(=O)N1CCCCC1 | nt | 5.9
COc1cc2c(cc1OC)C(C[C@H]1CN(S(=O)(=O)c3ccccc3)CC[C@H]1CC(=O)O)=NCC2 | 25.1µM* | 18.8
N#Cc1cc2c(=O)n(CCCCN3CCCC3)ccc2[nH]c1=O | 28.2µM* | 23.8
COc1ccc(F)cc1Nc1cnc2ccc(N(C)C)nn12 | 31.6µM* | -16.9
CCOCCNC(=O)c1c(C)nc2cnccn12 | nt | 1.5
COc1cccc([S+](=O)([O-])N2CCCC(c3nnc4n3C(C(=O)O)CC4)C2)c1 (stereo not drawn) | i | 14.8
COc1ccccc1N1CCN(S(=O)(=O)c2c(C)nc3sc(C)c(C)n3c2=O)CC1 | ? | -3.0
O=C(Nc1cccc(F)c1)Nc1ccc2n(c1=O)C[C@H]1C[C@@H]2CN(C(=O)c2ccc(F)cc2)C1 | 28.2µM* | -4.0
COc1ccccc1CC(=O)NCc1nnc2cc(-c3nc(C)no3)ccn12 | ? | 14.6
SMILES | KDM5B inh | IP6K1 inh
CCCc1noc(-c2ccn3c(CNC(=O)C(C)Oc4ccccc4)nnc3c2)n1 (stereo not drawn) | 25.1µM* | 18.5
CCOC(=O)[C@@H]1[C@@H](OC(N)=O)C(=O)N(Cc2ccccc2)C12CCN(C(=O)C(C)C)CC2 | nt | 7.2
Cc1ccc(NC(=O)N2CCCC(c3ccccc3)C2)cc1 (stereo not drawn) | i | nt
CCOC(=O)c1cc(-c2ccccc2)sc1NC(=O)CCN1CCOCC1 | i | nt
CC(C)[C@@H]1CN(C(=O)CCn2ccc(=O)[nH]c2=O)C[C@H]1NC(=O)N(C)C | i | -4.0
O=C1c2ccccc2CN1C1CCN(Cc2ccccc2)CC1 | i | -5.6
N#Cc1ccc(S(=O)(=O)N2CC(C(=O)NC3CCCCC3)C3(CCOCC3)C2)cc1 (stereo not drawn) | i | 14.7
CC(C)(Oc1nn(CC2CC2)c2ccc(CN3CCCC3)cc12)C(=O)Nc1cccnc1 | 28.2µM* | -4.2
Cc1ccc(-n2c(C3CCN(C(=O)Cc4ccccc4F)CC3)n[nH]c2=O)cc1 | i | -19.5
CCCc1nnc2sc(-c3ccc4ccccc4n3)nn12 | i | nt
Cc1cc(C)n(CC(=O)N[C@@H]2CN(c3ncccn3)C[C@H]2CN(C)C)n1 | 28.2µM* | 24.2
O=C(c1ccccc1C(F)(F)F)N1CCc2nc3cc[nH]n3c(=O)c2C1 | 31.6µM* | 0.5
COC1C(=O)N(CC2CC2)C12CCN(C(=O)Cc1cccnc1)CC2 (stereo not drawn) | nt | 8.0
COCCN1Cc2nc(Nc3ccc(F)c(Cl)c3)ccc2OCC1=O | i | -12.8
Cc1noc2c(-c3cccnc3NCCN3CCOCC3)cc(-c3ccccc3)nc12 | 35.5µM* | -15.2
CCCOc1cc(C)c(Cl)cc1S(=O)(=O)N1CCCC1 | i | nt
Cn1cc(CN2C[C@H](C(=O)Nc3ccncn3)C[C@@H]2c2cccc(C(F)(F)F)c2)cn1 | i | 5.9
Cc1cnc(NC(=O)C23CC4CC(CC(C4)C2)C3)s1 | i | nt
Cc1cc(-c2cc3c(nc2-c2ccccc2)nc(C(=O)NCCN(C)C)n3C)ccn1 | i | 2.8
CN1[C@@H](CCC(=O)NCc2ccco2)CNC(=O)[C@H]2NCC[C@H]21 | i | -4.2
CCc1cccc(NC(=O)C2CCN(S(=O)(=O)c3cccc(-c4noc(C)n4)c3)CC2)c1 | i | 46.2
CC(C)Oc1cccc(C(=O)Nc2cc(C(C)(C)C)on2)c1 | i | nt
COc1ccc(OC)c(C(=O)OCc2nc3ccccc3o2)c1 | i | nt
Cc1cccc(NC(=O)Cn2ccn3nc4c(c3c2=O)CCCC4)c1C | 28.2µM* | 38.1
O=C1Nc2ccc(-c3cccc(C(F)(F)F)c3)cc2C(=O)N2CCN(C(=O)c3ccco3)C[C@@H]12 | 35.5µM* | -14.1
SMILES | KDM5B inh | IP6K1 inh
O=C(NCc1cccc(Cl)c1)c1cc2n(n1)CC(c1ccc3c(c1)OCO3)OC2 (stereo not drawn) | 20µM* | 22.9
Cn1ccc(C(=O)NCc2nnc3n2C(C(=O)N2CCOCC2)CC3)n1 (stereo not drawn) | i | 7.4
CNc1nc2c(c(C(=O)N3CCCC3)n1)CN(C(=O)C(C)n1cc(C)cn1)CC2 (stereo not drawn) | ? | -1.6
COC(=O)c1ncoc1-c1ccccc1C(=O)NCc1ccc(Cl)cc1 | i | nt
CC(C)n1nc(OC(C)(C)C(=O)NCc2ccncc2)c2cc(CN3CCOCC3)ccc21 | ? | 0.1
Cc1ccc(-c2nccc3c(=O)cc(N4CCN(C)CC4)oc23)cc1 | 39.8µM* | -8.3
CCN1CC(c2ccccc2)CC2(CCN(C(=O)CCn3cccn3)CC2)C1 (stereo not drawn) | i | 3.0
O=C(NCc1cccs1)c1cc2c(s1)CCN(C(=O)c1ccc(F)cc1)C2 | i | 5.5
CCC(CC)C(=O)N1CCC(N2C(=O)CCC2C(=O)NCc2ccccc2)CC1 (stereo not drawn) | i | -4.5
COc1ccccc1CNC(=O)c1cc2n(n1)CC(c1ccc3c(c1)OCO3)OC2 (stereo not drawn) | 25.1µM* | 0.0
c1ccc(CCCc2noc(-c3ccc(N4CCOCC4)nc3)n2)cc1 | 35.5µM* | 0.0
Cc1ccccc1-n1c2nc(=O)[nH]c(=O)c-2cc2c(Cl)cccc21 | ? | -15.4
CCCn1c(=O)[nH]c(=O)c2c1nc(-c1cccc(OC)c1OC)n2CCN1CCOCC1 | i | nt
COc1ccc(-c2nc(C3CC3)nc3c2CCN(Cc2ccc(C(F)(F)F)cc2)CC3)cc1 | 50.1µM* | -4.8
